Key:
Assay in all cases: DAPPL (digital affinity profiling via proximity ligation, sequencing); 10 mM Tris-HCl pH 7.5, 50 mM NaCl, 1 mM DTT, 4% glycerol, room temperature, 30 min; GST-TFs on glutathione beads, 16-mer random dsDNA library, 0.1% formaldehyde crosslink after washing; high values mean tight binding
Conditions in all cases: protein: recombinant; tags: N-terminal GST; dsDNA, one strand shown
FLI1 = target: T1, FLI1 (Homo sapiens, UniProt Q01543 1-452)
T1 sequence: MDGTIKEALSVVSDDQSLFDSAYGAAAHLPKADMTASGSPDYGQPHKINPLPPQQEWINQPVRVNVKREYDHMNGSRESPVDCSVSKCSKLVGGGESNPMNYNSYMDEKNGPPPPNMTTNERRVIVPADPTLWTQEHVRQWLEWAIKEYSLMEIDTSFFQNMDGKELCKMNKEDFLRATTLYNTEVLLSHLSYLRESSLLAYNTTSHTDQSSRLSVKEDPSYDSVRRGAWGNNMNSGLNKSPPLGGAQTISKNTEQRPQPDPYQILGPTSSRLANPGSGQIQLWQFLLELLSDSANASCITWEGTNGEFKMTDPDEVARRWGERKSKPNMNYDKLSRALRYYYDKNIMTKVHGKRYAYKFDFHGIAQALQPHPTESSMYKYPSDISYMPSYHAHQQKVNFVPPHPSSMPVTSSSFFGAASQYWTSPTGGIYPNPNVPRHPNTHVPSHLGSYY
Method in brief: (§1)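 In yeast, human transcription factors were expressed with a GST fusion, then pulled down on glutathione beads and given DNA barcodes. Pooled with a tag-only sample, they were exposed to 200 nmole of a 16-mer random double-stranded DNA library (Tris/NaCl/DTT/glycerol buffer, room temperature, 30 min), washed, crosslinked with 0.1% formaldehyde, proximity-ligated using BsaI/T4 ligase for 1 h at 37 °C, PCR-amplified and read on an Illumina NextSeq500. Each hexamer's frequency of reads for a factor, divided by the matching frequency for the tag-only sample, gives the binding signal.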

ELK1 = target: T2, ELK1 (Homo sapiens, UniProt P19419 1-428)
T2 sequence: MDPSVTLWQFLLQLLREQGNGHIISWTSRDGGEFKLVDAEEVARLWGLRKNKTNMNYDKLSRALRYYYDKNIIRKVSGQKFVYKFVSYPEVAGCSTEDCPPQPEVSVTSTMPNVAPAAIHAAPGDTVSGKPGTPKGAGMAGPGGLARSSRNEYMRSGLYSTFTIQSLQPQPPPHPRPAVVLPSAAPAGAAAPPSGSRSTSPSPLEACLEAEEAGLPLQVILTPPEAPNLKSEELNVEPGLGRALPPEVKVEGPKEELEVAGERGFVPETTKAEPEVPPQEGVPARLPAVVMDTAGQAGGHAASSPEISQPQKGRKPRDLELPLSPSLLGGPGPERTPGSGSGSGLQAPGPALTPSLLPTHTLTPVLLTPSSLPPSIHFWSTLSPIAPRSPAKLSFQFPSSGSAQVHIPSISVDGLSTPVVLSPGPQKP
Method in brief: as §1

GABPA = target: T3, GABPA (Homo sapiens, UniProt Q06546 1-454)
T3 sequence: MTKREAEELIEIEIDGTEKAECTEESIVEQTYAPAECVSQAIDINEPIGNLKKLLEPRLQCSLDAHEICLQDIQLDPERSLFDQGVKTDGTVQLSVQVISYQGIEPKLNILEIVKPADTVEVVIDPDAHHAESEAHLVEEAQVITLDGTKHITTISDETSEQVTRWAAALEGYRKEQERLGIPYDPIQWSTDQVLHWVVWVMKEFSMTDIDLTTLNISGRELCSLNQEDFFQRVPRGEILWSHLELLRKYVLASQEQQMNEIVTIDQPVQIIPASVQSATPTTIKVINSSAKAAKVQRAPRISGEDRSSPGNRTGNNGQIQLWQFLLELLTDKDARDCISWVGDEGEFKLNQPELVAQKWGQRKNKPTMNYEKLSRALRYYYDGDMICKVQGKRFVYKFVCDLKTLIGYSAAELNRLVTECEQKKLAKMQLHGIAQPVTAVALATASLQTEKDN
Method in brief: as §1

ERG = target: T4, ERG (Homo sapiens, UniProt P11308 1-479)
T4 sequence: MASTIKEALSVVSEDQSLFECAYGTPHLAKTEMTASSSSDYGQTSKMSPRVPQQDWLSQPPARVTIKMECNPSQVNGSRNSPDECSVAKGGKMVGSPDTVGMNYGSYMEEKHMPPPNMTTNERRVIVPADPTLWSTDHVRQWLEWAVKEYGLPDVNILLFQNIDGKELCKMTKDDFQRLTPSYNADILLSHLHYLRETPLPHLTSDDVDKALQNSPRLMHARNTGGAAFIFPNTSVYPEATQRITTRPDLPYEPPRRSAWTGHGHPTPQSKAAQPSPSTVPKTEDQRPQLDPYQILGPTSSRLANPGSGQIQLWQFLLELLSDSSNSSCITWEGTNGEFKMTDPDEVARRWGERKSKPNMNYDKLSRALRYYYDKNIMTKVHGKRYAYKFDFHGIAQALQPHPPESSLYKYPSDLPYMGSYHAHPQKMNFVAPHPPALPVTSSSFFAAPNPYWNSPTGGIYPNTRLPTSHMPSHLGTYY
Method in brief: as §1

ELF1 = ELF1 (Homo sapiens, UniProt P32519 1-619)
ELF1, sequence (P32519 whole entry): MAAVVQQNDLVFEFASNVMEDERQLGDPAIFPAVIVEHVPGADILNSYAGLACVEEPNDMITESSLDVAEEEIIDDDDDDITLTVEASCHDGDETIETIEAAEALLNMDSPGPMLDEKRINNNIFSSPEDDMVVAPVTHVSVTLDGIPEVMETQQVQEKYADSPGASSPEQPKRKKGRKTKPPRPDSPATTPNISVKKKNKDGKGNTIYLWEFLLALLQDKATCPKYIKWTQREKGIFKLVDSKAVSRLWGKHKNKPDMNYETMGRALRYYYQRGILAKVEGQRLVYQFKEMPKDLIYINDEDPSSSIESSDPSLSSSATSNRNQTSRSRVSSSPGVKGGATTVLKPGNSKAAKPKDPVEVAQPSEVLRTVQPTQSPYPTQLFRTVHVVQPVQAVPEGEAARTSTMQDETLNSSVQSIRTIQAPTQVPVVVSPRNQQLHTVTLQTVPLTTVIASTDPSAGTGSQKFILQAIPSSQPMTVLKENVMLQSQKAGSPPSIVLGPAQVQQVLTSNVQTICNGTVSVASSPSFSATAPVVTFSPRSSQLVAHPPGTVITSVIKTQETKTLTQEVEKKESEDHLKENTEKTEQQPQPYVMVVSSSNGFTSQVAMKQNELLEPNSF
Method in brief: as §1

EHF = target: T5, EHF (Homo sapiens, UniProt Q9NZC4 1-300)
T5 sequence: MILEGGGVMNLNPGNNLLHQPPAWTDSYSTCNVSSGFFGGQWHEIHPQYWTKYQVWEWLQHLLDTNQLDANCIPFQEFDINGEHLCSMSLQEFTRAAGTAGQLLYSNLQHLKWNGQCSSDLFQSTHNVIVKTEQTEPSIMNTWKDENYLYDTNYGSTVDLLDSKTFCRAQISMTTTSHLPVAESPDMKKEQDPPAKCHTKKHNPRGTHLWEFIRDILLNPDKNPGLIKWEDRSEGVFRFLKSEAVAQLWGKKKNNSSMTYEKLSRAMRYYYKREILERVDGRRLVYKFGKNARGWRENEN
Method in brief: as §1

SPI1 = SPI1 (Homo sapiens, UniProt P17947 1-270)
Method in brief: as §1

SPIB = SPIB (Homo sapiens, UniProt Q01892 1-262)
SPIB, sequence (Q01892 whole entry): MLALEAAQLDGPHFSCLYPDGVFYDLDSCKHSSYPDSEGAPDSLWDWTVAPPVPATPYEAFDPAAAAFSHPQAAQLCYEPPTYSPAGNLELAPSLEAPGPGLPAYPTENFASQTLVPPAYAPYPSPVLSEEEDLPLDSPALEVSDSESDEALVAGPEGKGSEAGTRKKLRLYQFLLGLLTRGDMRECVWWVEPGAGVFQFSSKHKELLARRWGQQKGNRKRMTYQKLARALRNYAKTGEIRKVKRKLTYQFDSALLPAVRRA
Method in brief: as §1

ELK3 = target: T6, ELK3 (Homo sapiens, UniProt P41970 1-407)
T6 sequence: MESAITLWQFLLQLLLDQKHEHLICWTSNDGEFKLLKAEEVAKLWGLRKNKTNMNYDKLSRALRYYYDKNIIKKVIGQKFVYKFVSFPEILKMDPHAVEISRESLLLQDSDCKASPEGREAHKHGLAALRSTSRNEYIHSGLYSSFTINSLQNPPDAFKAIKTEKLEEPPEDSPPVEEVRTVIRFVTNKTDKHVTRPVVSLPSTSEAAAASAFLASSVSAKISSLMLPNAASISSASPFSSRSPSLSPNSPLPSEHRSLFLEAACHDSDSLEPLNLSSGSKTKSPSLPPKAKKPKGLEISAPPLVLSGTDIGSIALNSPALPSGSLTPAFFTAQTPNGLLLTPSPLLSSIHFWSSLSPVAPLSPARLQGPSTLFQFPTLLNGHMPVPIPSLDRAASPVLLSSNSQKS
Method in brief: as §1

| Sequence | binding signal (FLI1) | binding signal (ELK1) | binding signal (GABPA) | binding signal (ERG) | binding signal (ELF1) | binding signal (EHF) | binding signal (SPI1) | binding signal (SPIB) | binding signal (ELK3) |
| --- | --- | --- | --- | --- | --- | --- | --- | --- | --- |
| TCAAAC | 1.17 fold enrichment (6-mer frequency, TF over GST control) | 1.25 fold enrichment (6-mer frequency, TF over GST control) | 1.26 fold enrichment (6-mer frequency, TF over GST control) | 1.26 fold enrichment (6-mer frequency, TF over GST control) | 1.15 fold enrichment (6-mer frequency, TF over GST control) | 1.15 fold enrichment (6-mer frequency, TF over GST control) | 1.16 fold enrichment (6-mer frequency, TF over GST control) | 1.16 fold enrichment (6-mer frequency, TF over GST control) | 1.2 fold enrichment (6-mer frequency, TF over GST control) |
| GCTTTG | 1.24 fold enrichment (6-mer frequency, TF over GST control) | 1.1 fold enrichment (6-mer frequency, TF over GST control) | 1.11 fold enrichment (6-mer frequency, TF over GST control) | 1.15 fold enrichment (6-mer frequency, TF over GST control) | 1.14 fold enrichment (6-mer frequency, TF over GST control) | 1.15 fold enrichment (6-mer frequency, TF over GST control) | 1.07 fold enrichment (6-mer frequency, TF over GST control) | 1.14 fold enrichment (6-mer frequency, TF over GST control) | 1.12 fold enrichment (6-mer frequency, TF over GST control) |
| ATATAC | 1.13 fold enrichment (6-mer frequency, TF over GST control) | 1.24 fold enrichment (6-mer frequency, TF over GST control) | 1.2 fold enrichment (6-mer frequency, TF over GST control) | 1.18 fold enrichment (6-mer frequency, TF over GST control) | 1.14 fold enrichment (6-mer frequency, TF over GST control) | 1.22 fold enrichment (6-mer frequency, TF over GST control) | 1.19 fold enrichment (6-mer frequency, TF over GST control) | 1.21 fold enrichment (6-mer frequency, TF over GST control) | 1.27 fold enrichment (6-mer frequency, TF over GST control) |
| ACGATT | 1.44 fold enrichment (6-mer frequency, TF over GST control) | 1.31 fold enrichment (6-mer frequency, TF over GST control) | 1.29 fold enrichment (6-mer frequency, TF over GST control) | 1.34 fold enrichment (6-mer frequency, TF over GST control) | 1.32 fold enrichment (6-mer frequency, TF over GST control) | 1.32 fold enrichment (6-mer frequency, TF over GST control) | 1.31 fold enrichment (6-mer frequency, TF over GST control) | 1.3 fold enrichment (6-mer frequency, TF over GST control) | 1.38 fold enrichment (6-mer frequency, TF over GST control) |
| AGCCTT | 1.12 fold enrichment (6-mer frequency, TF over GST control) | 1.11 fold enrichment (6-mer frequency, TF over GST control) | 1.01 fold enrichment (6-mer frequency, TF over GST control) | 1.11 fold enrichment (6-mer frequency, TF over GST control) | 1.2 fold enrichment (6-mer frequency, TF over GST control) | 1.15 fold enrichment (6-mer frequency, TF over GST control) | 1.12 fold enrichment (6-mer frequency, TF over GST control) | 1.21 fold enrichment (6-mer frequency, TF over GST control) | 1.03 fold enrichment (6-mer frequency, TF over GST control) |
| CCTTCC | 2.45 fold enrichment (6-mer frequency, TF over GST control) | 2.68 fold enrichment (6-mer frequency, TF over GST control) | 2.22 fold enrichment (6-mer frequency, TF over GST control) | 3.03 fold enrichment (6-mer frequency, TF over GST control) | 2.39 fold enrichment (6-mer frequency, TF over GST control) | 2.75 fold enrichment (6-mer frequency, TF over GST control) | 2.48 fold enrichment (6-mer frequency, TF over GST control) | 2.75 fold enrichment (6-mer frequency, TF over GST control) | 2.47 fold enrichment (6-mer frequency, TF over GST control) |
| AATTGA | 1.18 fold enrichment (6-mer frequency, TF over GST control) | 1.19 fold enrichment (6-mer frequency, TF over GST control) | 1.2 fold enrichment (6-mer frequency, TF over GST control) | 1.16 fold enrichment (6-mer frequency, TF over GST control) | 1.15 fold enrichment (6-mer frequency, TF over GST control) | 1.25 fold enrichment (6-mer frequency, TF over GST control) | 1.16 fold enrichment (6-mer frequency, TF over GST control) | 1.2 fold enrichment (6-mer frequency, TF over GST control) | 1.27 fold enrichment (6-mer frequency, TF over GST control) |
| TACACT | 1.41 fold enrichment (6-mer frequency, TF over GST control) | 1.57 fold enrichment (6-mer frequency, TF over GST control) | 1.51 fold enrichment (6-mer frequency, TF over GST control) | 1.58 fold enrichment (6-mer frequency, TF over GST control) | 1.5 fold enrichment (6-mer frequency, TF over GST control) | 1.62 fold enrichment (6-mer frequency, TF over GST control) | 1.54 fold enrichment (6-mer frequency, TF over GST control) | 1.5 fold enrichment (6-mer frequency, TF over GST control) | 1.51 fold enrichment (6-mer frequency, TF over GST control) |
